# Data from PubChem BioAssay (EPA / NIEHS).
# Where “and” joins values, the source holds several entries; their conditions need not be identical. Equal values may be shown once. Inconclusive results are not listed. A structure can be active in one record and inactive in another. Calls of active or inactive are those of the source. How the source made its calls, unless noted: active means hit-call score of the fitted dose curve at least 0.9, where 1 is the maximum; inactive means score below 0.9.
# Experiments:
# [1] = read-out: E-selectin (Homo sapiens) (UniProt P16581); test: BSK_SAg_Eselectin: BioMAP Diversity Plus: SAg Assay for Eselectin Biomarker Activity (AID 2283091); settings: primary human HUVEC with PBMC; actives raise or lower the signal
# How it was run: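 Endpoint values derive from bidirectional fitting relative to DMSO, using ELISA-measured E-selectin in a human vascular co-culture (umbilical vein endothelium plus PBMC) sampled 24 h after dosing.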
# [2] = read-out: Monokine induced gamma interferon (MIG), CXCL9 (gene 4283); test: BSK_SAg_MIG: BioMAP Diversity Plus: SAg Assay for Monokine induced gamma interferon (MIG) Biomarker Activity (AID 2283092); settings: primary human HUVEC with PBMC; actives raise or lower the signal
# How it was run: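 ELISA readout of MIG/CXCL9; primary human umbilical vein endothelial cells co-cultured with peripheral blood mononuclear cells; 24 h post-dose; gain/loss fit vs DMSO baseline.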
# [3] = BSK_SAg_PBMCCytotoxicity: PBMC Cytotoxicity Assessment in the BioMAP Diversity Plus: SAg Assay (AID 2283093); settings: primary human HUVEC with PBMC;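 further: PBMC viability measured as Alamar Blue reduction fluorescence at 546/580 nm; fitted both ways against DMSO so a hit may be loss or gain of signal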;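 on AC50: PBMC superantigen activated with SEB plus TSST-1 one hour after compound addition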
# How it was run: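 Alamar Blue reduction (6 h, ex/em 546/580 nm) read after 90 h culture of PBMC pre-dosed 1 h then stimulated with SEB plus TSST-1, 20 ng/mL each. Gain or loss of signal fitted relative to DMSO.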
# [4] = read-out: Interleukin-8 (IL8), CXCL8 (gene 3576); test: BSK_SAg_IL8: BioMAP Diversity Plus: SAg Assay for Interleukin-8 (IL8) Biomarker Activity (AID 2283094); settings: primary human HUVEC with PBMC; actives raise or lower the signal
# How it was run: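 HUVEC/PBMC co-culture, 24 h post-dose; IL-8 by ELISA. Gain or loss of signal fitted bidirectionally vs DMSO baseline.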
# [5] = BSK_SAg_Proliferation: Cell Proliferation Assessment in the BioMAP Diversity Plus: SAg Assay (AID 2283095); settings: primary human HUVEC with PBMC;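 further: relative cell number as total protein by SRB absorbance in sub-confluent culture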
# How it was run: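 HUVEC/PBMC co-culture, 96-well. TCA-fixed (10%), 0.1% SRB stain, A560 at 96 h. Protein content used as viability readout; bidirectional fitting vs DMSO control.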
# [6] = BSK_SAg_SRB: Viability Assessment in the BioMAP Diversity Plus: SAg Assay (AID 2283096); settings: primary human HUVEC with PBMC;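 further: cells read one day after compound addition; hits may be either gain or loss of signal compared with DMSO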
# How it was run: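 SRB absorbance at 560 nm served as the viability read-out. Cells (HUVEC plus peripheral blood mononuclear cells) were TCA-fixed and stained 24 h post-dosing; activity fitted in both directions against DMSO controls.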
# [7] = target: human CYP19A1, CYP19A1 (gene 1588) (UniProt P11511); test: NVS_ADME_hCYP19A1: NovaScreen (NVS) CYP450-related Enzyme Activity (ADME) Assay for human CYP19A1 (AID 2283098; active means hit-call score of the fitted dose curve at least 0.9, where 1 is the maximum;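 on AC50: potency for inhibitors seen as loss of fluorescent enzyme signal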)
# How it was run: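 Primary testing was in duplicate at a single 10 uM concentration, with actives followed up in concentration-response series. Fluorescence read-out of recombinant enzyme activity at 0.5 h, cell-free. Acetonitrile was the negative-control baseline.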
# [8] = target: human CYP2B6, CYP2B6 (gene 1555) (UniProt P20813); test: NVS_ADME_hCYP2B6: NovaScreen (NVS) CYP450-related Enzyme Activity (ADME) Assay for human CYP2B6 (AID 2283101; active means hit-call score of the fitted dose curve at least 0.9, where 1 is the maximum)
# How it was run: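 Fluorescence-based enzyme activity of recombinant human CYP2B6, measured 1 h post-dose against acetonitrile vehicle baseline. Screened at a single concentration of 10 uM in duplicate before concentration-response follow-up.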
# [9] = target: human CYP2A6, CYP2A6 (gene 1548) (UniProt P11509); test: NVS_ADME_hCYP2A6: NovaScreen (NVS) CYP450-related Enzyme Activity (ADME) Assay for human CYP2A6 (AID 2283099; active means hit-call score of the fitted dose curve at least 0.9, where 1 is the maximum)
# How it was run: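 Loss of fluorescence signal relative to acetonitrile vehicle reported CYP2A6 inhibition in a cell-free system using insect-cell-derived enzyme. Readings were taken at 0.5 h; top concentration in follow-up dose series was 20 uM.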
# [10] = target: human CYP1A1, CYP1A1 (gene 1543) (UniProt P04798); test: NVS_ADME_hCYP1A1: NovaScreen (NVS) CYP450-related Enzyme Activity (ADME) Assay for human CYP1A1 (AID 2283100; active means hit-call score of the fitted dose curve at least 0.9, where 1 is the maximum)
# Experimental: NVS_ADME_hCYP1A1 is a biochemical, single-readout assay that uses extracted gene-proteins in a cell-free assay. Measurements were taken 1 hour after chemical dosing in a 96-well plate.NVS_ADME_hCYP1A1 is one of one assay component(s) measured or calculated from the NVS_ADME_hCYP1A1 assay. It is designed to make measurements of enzyme activity, a form of enzyme reporter, as detected with fluorescence intensity signals by Fluorescence technology.Data from the assay component NVS_ADME_hCYP1A1 was analyzed into 1 assay endpoint. This assay endpoint, NVS_ADME_hCYP1A1, was analyzed in the positive analysis fitting direction relative to Acetonitrile as the negative control and baseline of activity. Using a type of enzyme reporter, loss-of-signal activity can be used to understand changes in the enzymatic activity as they relate to the gene CYP1A1. Furthermore, this assay endpoint can be referred to as a primary readout, because this assay has produced multiple assay endpoints where this one serves a enzymatic activity function. To generalize the intended target to other relatable targets, this assay endpoint is annotated to the cyp intended target family, where the subfamily is xenobiotic metabolism.
# Binding assays used specific radioligands (tritiated, iodinated) with non-radioactive competitive displacement ligands in agonist or antagonist protocols (as indicated) and various reference compounds and inhibitors to titrate specific binding to receptors and transporters. Most enzyme assays (CYPs, kinases, phosphatases, proteases, HDACs) used recombinant protein and specific substrates (fluorescence mostly, some colorimetric and radioactive) and inhibitors, followed by a biochemical separation of substrate and product. All assays for the biochemical HTS were initially run in duplicate at a single concentration (10 uM for CYP450 assays and 25 uM for all others). Assay-chemical combinations meeting a pre-defined threshold (e.g., 30% inhibition and other criteria defined below) were then run in singleton concentration-response format with maximum concentration of 20 uM for CYPs and 50 uM for all others. Each assay was run with positive and negative controls, and concurrent controls on every plate. The follow-up (secondary) screen tested active chemical-pairs in concentration series, as well as a few additional assays not tested in the primary screen, some selected negative inactives, and several cases re-run in the concentration series for confirmatory purposes.
# human CYP19A1, CYP19A1 (gene 1588), sequence (P11511 whole entry, looked up): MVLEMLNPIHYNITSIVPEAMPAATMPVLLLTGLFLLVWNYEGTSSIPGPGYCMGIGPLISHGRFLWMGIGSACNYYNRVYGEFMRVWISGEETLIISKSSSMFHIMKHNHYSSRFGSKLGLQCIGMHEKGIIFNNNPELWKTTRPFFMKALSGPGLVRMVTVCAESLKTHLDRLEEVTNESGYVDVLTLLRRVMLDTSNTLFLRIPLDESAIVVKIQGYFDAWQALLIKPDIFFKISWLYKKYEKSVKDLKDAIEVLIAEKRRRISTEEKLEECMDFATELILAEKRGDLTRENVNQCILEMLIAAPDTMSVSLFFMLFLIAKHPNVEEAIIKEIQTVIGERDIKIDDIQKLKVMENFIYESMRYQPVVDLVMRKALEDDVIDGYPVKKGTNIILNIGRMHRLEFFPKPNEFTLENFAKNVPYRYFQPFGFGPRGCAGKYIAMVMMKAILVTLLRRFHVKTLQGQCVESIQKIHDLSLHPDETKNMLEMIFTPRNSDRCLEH
# human CYP1A1, CYP1A1 (gene 1543), sequence (P04798 whole entry, looked up): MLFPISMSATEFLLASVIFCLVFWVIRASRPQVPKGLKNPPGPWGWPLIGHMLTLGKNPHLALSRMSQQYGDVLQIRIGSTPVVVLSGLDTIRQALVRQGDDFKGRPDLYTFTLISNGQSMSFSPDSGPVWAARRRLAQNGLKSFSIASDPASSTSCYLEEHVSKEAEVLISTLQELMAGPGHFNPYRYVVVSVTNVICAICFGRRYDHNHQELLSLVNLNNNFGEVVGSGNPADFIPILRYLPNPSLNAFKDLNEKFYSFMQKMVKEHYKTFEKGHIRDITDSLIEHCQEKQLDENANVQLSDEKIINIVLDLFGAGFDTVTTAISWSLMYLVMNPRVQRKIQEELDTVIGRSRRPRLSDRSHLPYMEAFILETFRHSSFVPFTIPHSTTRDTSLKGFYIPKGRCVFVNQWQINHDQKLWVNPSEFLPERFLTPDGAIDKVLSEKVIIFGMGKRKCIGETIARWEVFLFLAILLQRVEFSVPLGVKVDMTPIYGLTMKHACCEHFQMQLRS
# human CYP2A6, CYP2A6 (gene 1548), sequence (P11509 whole entry, looked up): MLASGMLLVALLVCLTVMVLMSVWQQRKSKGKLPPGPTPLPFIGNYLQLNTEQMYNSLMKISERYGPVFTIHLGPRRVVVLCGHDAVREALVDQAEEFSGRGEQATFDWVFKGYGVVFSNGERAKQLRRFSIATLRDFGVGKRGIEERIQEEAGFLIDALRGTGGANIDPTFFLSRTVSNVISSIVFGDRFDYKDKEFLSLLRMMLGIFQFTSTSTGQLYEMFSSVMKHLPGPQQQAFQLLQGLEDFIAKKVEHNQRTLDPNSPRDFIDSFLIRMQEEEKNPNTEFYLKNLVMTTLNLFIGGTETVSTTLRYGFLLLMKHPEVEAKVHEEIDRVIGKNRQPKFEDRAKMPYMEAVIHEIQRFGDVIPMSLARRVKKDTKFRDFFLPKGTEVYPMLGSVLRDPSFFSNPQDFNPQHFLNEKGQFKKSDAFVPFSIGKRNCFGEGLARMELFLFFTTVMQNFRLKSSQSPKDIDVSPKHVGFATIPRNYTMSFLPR
# human CYP2B6, CYP2B6 (gene 1555), sequence (P20813 whole entry, looked up): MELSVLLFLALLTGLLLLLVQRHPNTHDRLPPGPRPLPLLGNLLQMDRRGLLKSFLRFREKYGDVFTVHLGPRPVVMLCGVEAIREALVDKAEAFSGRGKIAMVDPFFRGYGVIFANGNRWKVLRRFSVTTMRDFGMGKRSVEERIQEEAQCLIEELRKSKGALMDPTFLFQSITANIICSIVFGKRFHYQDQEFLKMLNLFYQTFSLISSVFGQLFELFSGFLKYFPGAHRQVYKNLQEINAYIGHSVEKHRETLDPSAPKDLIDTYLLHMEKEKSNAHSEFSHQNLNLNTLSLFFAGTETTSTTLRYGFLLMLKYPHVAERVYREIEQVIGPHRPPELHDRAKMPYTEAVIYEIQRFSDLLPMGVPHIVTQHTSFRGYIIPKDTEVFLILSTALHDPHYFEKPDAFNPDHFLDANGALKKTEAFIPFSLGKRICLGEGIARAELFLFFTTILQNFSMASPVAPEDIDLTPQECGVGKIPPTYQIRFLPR
# E-selectin (Homo sapiens), sequence (P16581 whole entry, looked up): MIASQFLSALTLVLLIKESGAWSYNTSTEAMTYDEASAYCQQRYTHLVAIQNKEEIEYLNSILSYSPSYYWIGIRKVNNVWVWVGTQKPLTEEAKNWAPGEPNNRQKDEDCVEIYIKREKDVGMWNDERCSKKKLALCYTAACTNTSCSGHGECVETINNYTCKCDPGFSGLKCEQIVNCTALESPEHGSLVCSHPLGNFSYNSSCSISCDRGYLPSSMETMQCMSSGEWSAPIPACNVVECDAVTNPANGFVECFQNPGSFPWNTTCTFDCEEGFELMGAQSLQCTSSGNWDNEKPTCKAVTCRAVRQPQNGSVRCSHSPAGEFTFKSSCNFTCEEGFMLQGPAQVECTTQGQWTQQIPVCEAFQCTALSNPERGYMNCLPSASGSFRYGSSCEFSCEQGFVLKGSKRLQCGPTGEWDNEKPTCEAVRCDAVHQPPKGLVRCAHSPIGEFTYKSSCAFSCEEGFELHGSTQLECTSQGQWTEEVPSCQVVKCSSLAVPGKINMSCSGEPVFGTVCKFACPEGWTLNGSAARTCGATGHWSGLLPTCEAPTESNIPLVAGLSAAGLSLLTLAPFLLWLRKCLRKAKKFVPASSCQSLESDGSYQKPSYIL
smiles,measurement,setting,value
O=C(NC(=O)c1c(F)cccc1F)Nc1ccc(OC(F)(F)C(F)OC(F)(F)F)c(Cl)c1 (configuration not stated),AC50,[1],9.18 µM (active)
same,outcome,[2],inactive
same,AC50,[3],8.44 µM (active)
same,outcome,[4],inactive
same,AC50,[5],9.75 µM (active)
same,outcome,[6],inactive
O=C(O)C(F)(F)C(F)(F)C(F)(F)C(F)(F)C(F)(F)C(F)(F)C(F)(F)F,outcome,[1],inactive
same,outcome,[2],inactive
same,outcome,[3],inactive
same,AC50,[4],44.3 µM (active)
same,outcome,[4],inactive
same,outcome,[6],inactive
same,outcome,[7],inactive
CCOc1nc(NC)nc(NC(=O)NS(=O)(=O)c2ccccc2C(=O)OC)n1,outcome,[1],inactive
same,outcome,[2],inactive
same,outcome,[3],inactive
same,outcome,[4],inactive
same,outcome,[5],inactive
same,outcome,[6],inactive
COc1cc(OC)nc(NC(=O)NS(=O)(=O)c2cc(NC=O)ccc2C(=O)N(C)C)n1,outcome,[1],inactive
same,outcome,[2],inactive
same,outcome,[3],inactive
same,outcome,[4],inactive
same,outcome,[6],inactive
C#CCN1C(=O)COc2cc(F)c(N3C(=O)C4=C(CCCC4)C3=O)cc21,AC50,[1],16.3 µM (active)
same,outcome,[2],inactive
same,outcome,[3],inactive
same,outcome,[4],inactive
same,outcome,[5],inactive
same,outcome,[6],inactive
same,AC50,[8],4.2 µM (active)
Cc1[nH]c(=O)n(C(C)(C)C)c(=O)c1Cl,AC50,[1],20 µM (active)
same,outcome,[2],inactive
same,AC50,[3],9.4 µM (active)
same,AC50,[4],9.86 µM (active)
same,outcome,[6],inactive
CCOCN(C(=O)CCl)c1c(C)cccc1CC,AC50,[1],17.1 µM (active)
same,outcome,[2],inactive
same,outcome,[3],inactive
same,outcome,[4],inactive
same,AC50,[6],15.9 µM (active)
CCN(CC)C(=O)SCc1ccc(Cl)cc1,outcome,[1],inactive
same,outcome,[2],inactive
same,outcome,[3],inactive
same,outcome,[4],inactive
same,outcome,[6],inactive
CNC(=O)/C=C(\C)OP(=O)(OC)OC,outcome,[1],inactive
same,outcome,[2],inactive
same,outcome,[3],inactive
same,outcome,[4],inactive
same,outcome,[6],inactive
C[C@H]1[C@H](c2ccc(Cl)cc2)SC(=O)N1C(=O)NC1CCCCC1,AC50,[1],15.2 µM (active)
same,outcome,[2],inactive
same,outcome,[3],inactive
same,AC50,[4],13.6 µM (active)
same,AC50,[5],18.1 µM (active)
same,AC50,[6],9.32 µM (active)
Cc1cc(C)nc(NC(=O)NS(=O)(=O)c2ccccc2C(=O)OC2COC2)n1,outcome,[1],inactive
same,outcome,[2],inactive
same,outcome,[3],inactive
same,outcome,[4],inactive
same,outcome,[6],inactive
CC(C)(C)C(O)C(Oc1ccc(Cl)cc1)n1cncn1 (configuration not stated),AC50,[1],12.9 µM (active)
same,outcome,[1],inactive
same,outcome,[2],inactive
same,AC50,[3],3.38 µM (active)
same,outcome,[3],inactive
same,AC50,[4],10.6 µM (active)
same,outcome,[4],inactive
same,outcome,[6],inactive
same,AC50,[7],7.34 µM (active) and 2.41 µM (active)
same,outcome,[9],inactive
same,AC50,[10],7.11 µM (active)
same,outcome,[10],inactive
CC1(c2ccc(Oc3ccccc3)cc2)OC(=O)N(Nc2ccccc2)C1=O (configuration not stated),AC50,[1],15.6 µM (active)
same,AC50,[2],34.1 µM (active)
same,outcome,[3],inactive
same,AC50,[4],11.8 µM (active)
same,AC50,[5],16.9 µM (active)
same,AC50,[6],30.3 µM (active)
[2H]C1([2H])[n+]2ccccc2-c2cccc[n+]2C1([2H])[2H],outcome,[1],inactive
same,outcome,[2],inactive
same,outcome,[3],inactive
same,outcome,[4],inactive
same,outcome,[5],inactive
same,outcome,[6],inactive
CCS(=O)(=O)c1cccnc1S(=O)(=O)NC(=O)Nc1nc(OC)cc(OC)n1,outcome,[1],inactive
same,outcome,[2],inactive
same,outcome,[3],inactive
same,outcome,[4],inactive
same,outcome,[6],inactive
COP(=S)(OC)Oc1ccc([N+](=O)[O-])cc1,AC50,[1],30.9 µM (active)
same,outcome,[2],inactive
same,AC50,[3],11.5 µM (active)
same,AC50,[4],20 µM (active)
same,AC50,[5],21.9 µM (active)
same,AC50,[6],21.7 µM (active)
same,outcome,[7],inactive
same,AC50,[9],2.85 µM (active)
same,AC50,[10],6.61 µM (active)
same,AC50,[8],0.547 µM (active)
COC(=O)c1ccccc1S(=O)(=O)NC(=O)N(C)c1nc(C)nc(OC)n1,outcome,[1],inactive
same,outcome,[2],inactive
same,outcome,[3],inactive
same,outcome,[4],inactive
same,outcome,[5],inactive
same,outcome,[6],inactive
COc1nn(CSP(=S)(OC)OC)c(=O)s1,outcome,[1],inactive
same,outcome,[2],inactive
same,outcome,[3],inactive
same,outcome,[4],inactive
same,outcome,[5],inactive
same,outcome,[6],inactive
same,AC50,[7],1.23 µM (active)
same,AC50,[9],6.42 µM (active)
same,AC50,[10],5.47 µM (active)
same,AC50,[8],0.35 µM (active)
CCC(C)(C)C(=O)OC1=C(c2ccc(Cl)cc2Cl)C(=O)OC12CCCCC2,AC50,[1],11.5 µM (active)
same,AC50,[2],21.3 µM (active)
same,AC50,[3],26.5 µM (active)
same,AC50,[4],4.73 µM (active)
same,AC50,[6],32.8 µM (active)
OCCOc1ccccc1,outcome,[1],inactive
same,outcome,[2],inactive
same,outcome,[3],inactive
same,outcome,[4],inactive
same,outcome,[5],inactive
same,outcome,[6],inactive
Clc1ccccc1-c1nnc(-c2ccccc2Cl)nn1,outcome,[1],inactive
same,outcome,[2],inactive
same,outcome,[3],inactive
same,outcome,[4],inactive
same,outcome,[6],inactive
CCC(C)Nc1c([N+](=O)[O-])cc(C(C)(C)C)cc1[N+](=O)[O-] (configuration not stated),AC50,[1],11.9 µM (active)
same,outcome,[2],inactive
same,AC50,[3],31.9 µM (active)
same,AC50,[4],20 µM (active)
same,outcome,[6],inactive
O=[N+]([O-])/N=C1\NCCN1Cc1ccc(Cl)nc1,outcome,[1],inactive
same,outcome,[2],inactive
same,outcome,[3],inactive
same,outcome,[4],inactive
same,outcome,[5],inactive
same,outcome,[6],inactive
same,outcome,[7],inactive
CC(C)OC(=O)Nc1cccc(Cl)c1,outcome,[1],inactive
same,outcome,[2],inactive
same,outcome,[3],inactive
same,outcome,[4],inactive
same,outcome,[5],inactive
same,AC50,[6],1.76 µM (active)
O=S(=O)(O)C(F)(F)C(F)(F)C(F)(F)C(F)(F)C(F)(F)C(F)(F)C(F)(F)C(F)(F)F,AC50,[1],20 µM (active)
same,outcome,[1],inactive
same,outcome,[2],inactive
same,outcome,[3],inactive
same,outcome,[4],inactive
same,outcome,[6],inactive
same,AC50,[7],5.35 µM (active)
same,outcome,[7],inactive
O=S1OCC2C(CO1)C1(Cl)C(Cl)=C(Cl)C2(Cl)C1(Cl)Cl (configuration not stated),AC50,[1],36.7 µM (active)
same,AC50,[2],34.4 µM (active)
same,AC50,[3],16.1 µM (active)
same,AC50,[4],36.6 µM (active)
same,AC50,[5],14.2 µM (active)
same,AC50,[6],29 µM (active)
same,outcome,[7],inactive
same,AC50,[8],4.85 µM (active)
